Hits are enriched below; roughly 1.7% of the tested compounds scored in any of these assays.
GLP-1R agonist – activates the human GLP-1 receptor | P43220 | HEK293 GLP-1R CRE-luciferase, luminescence, 4-6 h; cells express a hypersensitive GLP-1R form | Potency, µM (doses to about 45.6 µM), most hits filed as activators | actives 0.007% (n = 380,000)
Target sequence (P43220 whole entry, looked up): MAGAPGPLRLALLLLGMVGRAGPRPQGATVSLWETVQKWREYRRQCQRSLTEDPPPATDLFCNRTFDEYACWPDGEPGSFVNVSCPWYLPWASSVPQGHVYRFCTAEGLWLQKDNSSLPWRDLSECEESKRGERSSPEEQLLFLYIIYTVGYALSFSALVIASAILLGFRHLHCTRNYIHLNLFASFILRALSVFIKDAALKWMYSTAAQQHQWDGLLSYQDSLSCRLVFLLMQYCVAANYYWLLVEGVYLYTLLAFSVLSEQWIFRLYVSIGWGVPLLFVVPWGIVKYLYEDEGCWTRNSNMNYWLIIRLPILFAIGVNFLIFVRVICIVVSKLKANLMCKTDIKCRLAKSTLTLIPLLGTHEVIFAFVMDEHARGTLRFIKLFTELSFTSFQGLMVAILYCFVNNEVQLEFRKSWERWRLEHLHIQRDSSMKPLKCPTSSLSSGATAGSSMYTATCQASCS
HEK293 tox – cytotoxicity in counter-screen for GLP-1R inverse agonists; HEK293 cAMP-luciferase reporter cells, luminescence, 24 h; Potency, µM (series often up to 38.3 µM), usual class: inhibitors; actives 0.13% (n = 410,000); AID 624418;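 note: loss of luciferase light is scored as toxicity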
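Luminescence readout: signal drop marks cytotoxicity. Plated cells grew 12 h at 37 °C, 5% CO2, received 23 nL compound for 24 h, then got luciferase reagent, read after 12 min at RT.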
PTHR1 ag – PTHR1 (human) receptor agonism. Potency, µM (highest dose often 115 µM), most hits filed as activators. HEK293 GP2 PTHR1 cells, GloSensor cAMP luminescence, 1 h. actives 0.075% (n = 410,000). AID 743266. Q03431; note: nearly all actives have a fitted effect of over 55% in size
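HEK-293-derived GP2 cells expressing PTHR1 and a GloSensor cAMP reporter, 3,000/well, plated overnight, given luciferin plus IBMX (each 0.5 mM as added) for 1 h at 37 °C, then compound for 1 h at 37 °C. Luminescence was read after 15 min at room temperature.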
GLP-1R inv ag – acts as inverse agonist at human GLP-1 receptor | Potency, µM (series often up to 38.3 µM), actives largely listed as inhibitors | P43220 | HEK293 GLP-1R CRE-luciferase, luminescence, 24 h; GLP-1R form is constitutively active | actives 1.6% (n = 410,000); note: nearly all actives have a fitted effect of over 55% in size
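Using stably transfected HEK293 (constitutively active GLP-1R, cAMP-luciferase reporter), compounds were incubated 24 hr and luciferase measured by luminescence.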
A number is an active result; . = inactive; ? = inconclusive; / = no result given. Calls come from the whole dose curve; as a rule, active = well fitted curve in the direction sought with a large enough effect; inconclusive = small, poorly fitted or top-dose-only effect, or another doubt; inactive = no such curve, though single readings can be large; an effect the other way counts as inactive or inconclusive.

SMILES | GLP-1R agonist | HEK293 tox | PTHR1 ag | GLP-1R inv ag
Cc1nc(SCC(=O)Nc2ccccc2C)cc(-c2ccccc2)n1 | / | . | . | .
COc1cccc(CCOC(=O)c2c(-c3ccsc3)oc3c2C(OC(C)=O)CCC3)c1 (configuration not stated) | . | . | . | ?
Cc1ncsc1CCSc1nc2ccccc2c(=O)n1C | 11µM | . | . | .
COc1cccc(/C=N\NC(=O)c2sc(N)nc2C)c1OC | . | . | . | .
CC1(C(=O)N(Cc2ccccc2)Cc2ccccc2)CC1(Br)Br (configuration not stated) | . | . | . | 3.98µM
CC(CC(=O)NCc1ccccc1)C1CCCO1 (configuration not stated) | . | . | . | .
CCc1ccc(CN2CCC(n3nccc3NC(=O)c3ccccc3C)CC2)cc1 | . | ? | . | 5.6µM
CCCCC1C2=C(CC(C)(C)CC2=O)OC2=C1C(=O)CC(C)(C)C2 | . | . | . | 8.9µM
CC(C)(C)OC(=O)N(CCc1ccccc1)Cc1ccccc1OCc1cccc(NC(=O)C2CCCC2)c1 | . | . | . | 2.8µM
C=C1NC(=O)c2cc(CN(C)c3ccc(C(=O)N[C@@H](CCC(=O)O)C(=O)O)s3)ccc2N1 | . | / | / | /
CC1Cn2c(C(=O)NCc3ccccc3Cl)cc3cccc(c32)S1 (configuration not stated) | / | . | . | 11µM
Cc1nc2c(-c3ccc(F)cc3)c(C)nn2c(C)c1CCC(=O)NC(C)CCc1ccco1 (configuration not stated) | . | . | . | 7.08µM
Cc1ccc(C2=NN(C(=O)CCC(=O)O)C(c3cccc([N+](=O)[O-])c3)C2)cc1 (configuration not stated) | . | . | ? | .
CN(C)CCCN(C(=O)c1ccc2c(c1)CCCC2)c1nc2ccc(Cl)cc2s1 | . | . | . | 5µM
CCN(CC)CCn1c(-c2ccccc2)csc1=Nc1ccccc1 | / | ? | . | ?
CCOc1ccc(OCC(O)CN2CCc3ccccc3C2)cc1 (configuration not stated) | . | . | . | ?
CC(C)Oc1ccccc1C1Nc2ccccc2C(=O)N1c1ccc2c(c1)OCCO2 (configuration not stated) | . | . | . | 10µM
CCN(CC)C(=O)Nc1ccc(Br)cc1 | . | . | . | .
CC(C)[C@H](NC(=O)c1ccc([N+](=O)[O-])cc1Cl)C(=O)N1CCN(C/C=C/c2ccccc2)CC1 | . | . | . | 10µM
Cc1cc(S(=O)(=O)C(CNC(=O)c2ccc(OC(C)C)cc2)c2cccs2)ccc1F (configuration not stated) | / | . | . | .
COc1ccc(N2CCN(CCCNC(=O)c3ccc4nc(Cc5ccccc5)oc4c3)CC2)cc1 | / | . | . | ?
Cc1c2c([n+]3n1CCC3)CC(C)(C)CC2=O | . | . | . | .
O=C(c1cccc(Cl)c1)N1CCC(=O)N(C(COCc2cccc(Cl)c2)Cc2ccccc2)CC1 (configuration not stated) | . | . | . | .
CC1CCN(c2nn3c(=O)c(C(=O)NCCc4ccccc4)cnc3s2)CC1 | / | . | . | .
CCN(Cc1nc(-c2ccccc2)no1)C(=O)COc1cccc(OC)c1 | . | . | . | 1.78µM
SMILES | GLP-1R agonist | HEK293 tox | PTHR1 ag | GLP-1R inv ag
COC(=O)c1ccc(OC)c(CN2CCCN(Cc3ccc(F)cc3)S2(=O)=O)c1 | . | . | . | 10µM
CCOc1ccccc1C(=O)NC1CC2CCCC(C1)N2Cc1nnnn1Cc1ccco1 (configuration not stated) | . | . | . | ?
Cc1oc(-c2ccc(C(=O)NCc3ccccc3)cc2)nc1CN1CCc2ccccc21 | / | . | . | 10µM
COc1ccc(S(=O)(=O)Nc2ccccc2C(=O)NCc2cccnc2)cc1 | . | . | . | .
O=C(CCCc1ccccc1)N1CCc2ccccc21 | . | . | . | ?
C#CCN(C[C@@H]1[C@@H](OC(=O)Nc2cccs2)[C@@H](OC(=O)Nc2cccs2)Cn2c(=O)ccc(=O)n21)S(=O)(=O)c1ccc(C)cc1 | . | ? | . | 2.82µM
Cc1csc2nc(COc3ccc(NC(=O)C(C)C)cc3)cc(=O)n12 | . | . | . | .
Cc1cccc(C(=O)N2CCc3cc(CNC(=O)COc4ccc(Cl)cc4)ccc32)c1 | / | . | . | .

From PubChem
